Measured values published in PubChem BioAssay AID1159580 (chemical genetic matrix, 2015).
Out of some 5,500 compounds screened, about 2,000 (36%) were called active. Not shown: some 18% with an inconclusive outcome. Cut-off read from the data, not from the text of the source: active = normalized growth mostly below about 0.91 (no sharp cut-off); inconclusive = no clear call, values can overlap the other calls; inactive = mostly above about 0.92. The list shows a part of the results.

Experiment: chemical genetic growth profiling, strain panel (AID 1159580);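 note: tested at 20 µM; growth read once vehicle control cultures reached saturation at 30 °C; 1 = growth at the plate median or of vehicle wells; lower values mean less growth of the strain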
Settings: S. cerevisiae deletion strains, growth OD

Measured: normalized growth

O=C(CNC(=O)c1ccc(Cl)cc1)NO
inactive: locus YAL021C, strain ccr4, stronger effect = lower value 1.01 | locus YAL026C, strain drs2, stronger effect = lower value 1.01 | locus YAL030W, strain snc1, stronger effect = lower value 1.01 | locus YBL061C, strain skt5, stronger effect = lower value 1.01 | locus YBR009C, strain hhf1, stronger effect = lower value 1.01 | locus YBR023C, strain chs3, stronger effect = lower value 1.02 | locus YBR171W, strain sec66, stronger effect = lower value 1.02 | locus YBR231C, strain swc5, stronger effect = lower value 1.01 | locus YBR279W, strain paf1, stronger effect = lower value 1.01 | locus YCL011C, strain gbp2, stronger effect = lower value 1.01 | locus YCL016C, strain dcc1, stronger effect = lower value 1.02 | locus YCL061C, strain MRC1, stronger effect = lower value 1 | locus YCL069W, strain vba3, stronger effect = lower value 1.01 | locus YCR088W, strain abp1, stronger effect = lower value 1.01 | locus YDL005C, strain med2, stronger effect = lower value 1.02 | locus YDL040C, strain nat1, stronger effect = lower value 1.01 | locus YDR001C, strain nth1, stronger effect = lower value 1 | locus YDR069C, strain doa4, stronger effect = lower value 1.01 | locus YDR137W, strain rgp1, stronger effect = lower value 1.03 | locus YDR159W, strain sac3, stronger effect = lower value 1.01 | locus YDR195W, strain ref2 0.972 | locus YDR297W, strain sur2, stronger effect = lower value 1.04 | locus YDR334W, strain swr1, stronger effect = lower value 1.02 | locus YDR335W, strain msn5, stronger effect = lower value 1.02 | locus YDR392W, strain spt3, stronger effect = lower value 1 | locus YEL003W, strain gim4, stronger effect = lower value 1.01 | locus YEL037C, strain rad23, stronger effect = lower value 1.04 | locus YEL061C, strain CIN8 (second series), stronger effect = lower value 1.01 | locus YER015W, strain faa2, stronger effect = lower value 1.01 | locus YER016W, strain bim1, stronger effect = lower value 1.02 | locus YER111C, strain swi4, stronger effect = lower value 1.01 | locus YER155C, strain BEM2 (second series), stronger effect = lower value 1.03 | locus YFR010W, strain ubp6, stronger effect = lower value 1.02 | locus YGL167C, strain pmr1, stronger effect = lower value 1.01 | locus YGL173C, strain kem1, stronger effect = lower value 1.02 | locus YGL227W, strain vid30, stronger effect = lower value 1.01 | locus YGL240W, strain doc1, stronger effect = lower value 1.01 | locus YGL253W, strain hxk2, stronger effect = lower value 1.01 | locus YHR013C, strain ard1, stronger effect = lower value 1.04 | locus YHR027C, strain rpn1, stronger effect = lower value 1.01 | locus YHR030C, strain SLT2, stronger effect = lower value 1.02 | locus YHR079C, strain IRE1, stronger effect = lower value 1.03 | locus YHR142W, strain chs7, stronger effect = lower value 0.997 | locus YJL092W, strain hpr5, stronger effect = lower value 1.01 | locus YJL095W, strain BCK1 (second series), stronger effect = lower value 1 | locus YJL095W, strain BCK1, stronger effect = lower value 1.06 | locus YJL115W, strain asf1, stronger effect = lower value 1.02 | locus YJL129C, strain trk1, stronger effect = lower value 1.03 | locus YJL154C, strain vps35, stronger effect = lower value 1.02 | locus YJL164C, strain tpk1, stronger effect = lower value 1.01 | locus YJL166W, strain qcr8, stronger effect = lower value 1.01 | locus YJL187C, strain SWE1, stronger effect = lower value 1.01 | locus YJR066W, strain TOR1, stronger effect = lower value 0.941 | locus YKL160W, strain elf1, stronger effect = lower value 1.01 | locus YKR026C, strain gcn3, stronger effect = lower value 0.992 | locus YKR091W, strain srl3, stronger effect = lower value 1.01 | locus YLL001W, strain dnm1, stronger effect = lower value 1.03 | locus YLL026W, stronger effect = lower value 1.01 | locus YLL041C, strain sdh2, stronger effect = lower value 1.02 | locus YLR027C, strain aat2, stronger effect = lower value 1.01 | locus YLR113W, strain HOG1, stronger effect = lower value 1.04 | locus YLR221C, strain rsa3, stronger effect = lower value 1.01 | locus YLR258W, strain gsy2, stronger effect = lower value 1.02 | locus YLR262C, strain YPT6 (second series), stronger effect = lower value 1.03 | locus YLR320W, strain mms22, stronger effect = lower value 1.01 | locus YLR342W, strain FKS1, stronger effect = lower value 1.01 | locus YLR357W, strain rsc2, stronger effect = lower value 1.02 | locus YLR370C, strain arc18, stronger effect = lower value 1.01 | locus YLR384C, strain iki3, stronger effect = lower value 1.02 | locus YML120C, strain ndi1, stronger effect = lower value 1.01 | locus YMR058W, strain fet3, stronger effect = lower value 1.01 | locus YMR125W, strain sto1, stronger effect = lower value 1.01 | locus YMR129W, stronger effect = lower value 1.01 | locus YMR205C, strain PFK2, stronger effect = lower value 1.01 | locus YMR231W, strain pep5, stronger effect = lower value 1.02 | locus YNL071W, strain lat1, stronger effect = lower value 1.02 | locus YNL183C, strain NPR1, stronger effect = lower value 0.951 | locus YNL209W, strain ssb2, stronger effect = lower value 1.02 | locus YNL248C, strain rpa49, stronger effect = lower value 1.01 | locus YNL322C, strain KRE1 (second series), stronger effect = lower value 1.01 | locus YNR049C, strain mso1, stronger effect = lower value 1.01 | locus YOR001W, strain rrp6, stronger effect = lower value 1.02 | locus YOR070C, strain gyp1, stronger effect = lower value 1.02 | locus YOR080W, strain dia2, stronger effect = lower value 1.01 | locus YOR083W, strain WHI5, stronger effect = lower value 1.01 | locus YOR106W, strain vam3, stronger effect = lower value 1.02 | locus YOR231W, strain MKK1, stronger effect = lower value 1.01 | locus YOR265W, strain rbl2, stronger effect = lower value 1.01 | locus YOR270C, strain vph1, stronger effect = lower value 1.05 | locus YOR290C, strain snf2, stronger effect = lower value 1.03 | locus YPL051W, strain arl3, stronger effect = lower value 1.01 | locus YPL078C, strain atp4, stronger effect = lower value 1.01 | locus YPL106C, strain sse1, stronger effect = lower value 1.04 | locus YPL240C, strain hsp82, stronger effect = lower value 1.02 | locus YPL256C, strain CLN2, stronger effect = lower value 0.997
